# Compounds with a hit are over-represented: about 6.5% of the library has one in this group of screens.
# HT1080NT lethal: kills 2HG-producing HT-1080-NT fibrosarcoma cells. HT-1080-NT fibrosarcoma viability, CellTiter-Glo ATP luminescence, 48 h. Potency, µM (highest dose often 46.1 µM), inactives show top-dose activity, negative = less viability, most hits filed as cytotoxic. 360,000 compounds, 1.6% hits. AID 686970;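 note: NT is the 2HG producing partner of a matched IDH1 knockdown line; potency is the fitted concentration of half-maximal effect; 0% = DMSO-treated cells and -100% = media-only wells without cells; nearly all actives have a fitted effect of over 55% in size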
#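 Viability of the 2HG-overproducing fibrosarcoma line after 48 hours of compound exposure at 37 degrees C was determined by luminescence with CellTiter-Glo, and concentration-effect curves were then fitted and categorized.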
# Giardia killer: kills Giardia lamblia; 340,000 compounds, 0.15% hits; activity change, % at 7.66 µM, hits read low; AID 540267; Giardia lamblia trophozoite viability; in the data active = activity change below about -80%; inconclusive = between about -30% and that limit;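 note: parasites exposed to compound for two days anaerobically before the ATP read; % is set by controls: 0 for no effect and ±100 for the full control effect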
#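 Media and compound were dispensed first, then trophozoites at 100 cells/well; plates sat 48 hrs at 37 deg C without oxygen before ATP luminescence reagent was added and read after 15-30 min at room temperature.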
# TGFb SMAD3 inh: TGF-b pathway inhibition | HepG2 CAGA-GFP TGF-b/SMAD3 reporter, GFP fluorescence, 18 h; TGF-beta stimulated, 500 pg/mL final | Potency, µM (titrated, usually from 46.1 µM), for inactives: top-dose activity, negative = inhibition, actives largely listed as inhibitors | 410,000 compounds, 1.2% hits | AID 588855; note: potency is the fitted concentration of half-maximal effect; % is set by controls: 0 for no effect and ±100 for the full control effect; nearly all actives have a fitted effect of over 65% in size
#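 Cell-based qHTS in HEPG2 carrying a CAGA-GFP Smad reporter; compounds added before 500 pg/mL final TGF-beta, 18 h incubation at 37 degrees C, GFP fluorescence quantified per cell by imaging cytometry.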
# HT1080 IDH1KD tx: HT-1080 IDH1 knockdown cell toxicity (counter line); AID 686971; Potency, µM (doses to about 46.1 µM), for inactives: at the highest dose activity, negative = toxicity, hits mostly cytotoxic; 360,000 compounds, 2% hits; HT-1080 IDH1 knockdown viability, ATP luminescence, 48 h;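 note: potency is the fitted concentration of half-maximal effect; 0% = DMSO wells and -100% = cell-free medium wells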
#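 Viability of IDH1-knockdown HT-1080 fibrosarcoma cells was assessed by CellTiter-Glo after 48 h at 37 °C with titrated compound; concentration-effect curves were classified by fit quality and response size.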
# HepG2 viability: counter-screen for TGF-b inhibitors: cytotoxicity in HepG2 cells | 410,000 compounds, 0.76% hits | Potency, µM (titrated, usually from 46.1 µM), inactives show top-dose activity change, negative = cytotoxicity, hits mostly cytotoxic | HepG2 CAGA-GFP viability, ATP luminescence, 18 h; note: potency is the fitted concentration of half-maximal effect
#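 HepG2 CAGA-GFP cells (1000/well, DMEM with 1% FBS) received compound, then TGF-beta at 500 pg/mL final, and were incubated 18 hours at 37 degrees C. Viability was read by CellTiter-Glo luminescence. Media-only wells were set as complete cell-killing and DMSO as no toxicity.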
# IL1B secr inh: inflammasome signaling inhibition, IL-1 beta readout. activity change, % at 57.5 µM. AID 743279. THP-1 LPS/ATP IL-1B secretion, AlphaLISA, 16 h; active compounds read low. 360,000 compounds, 4.7% hits; in the data active = activity change below about -50%; inconclusive = mostly about -30% to -49%; note: % is set by controls: 0 for no effect and ±100 for the full control effect
#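 THP-1 cells pretreated 1 hr with compounds (up to 57.5 uM final), then stimulated with LPS (250 ng/mL final) plus ATP (1.25 mM final); secreted IL-1B measured by AlphaLISA after 16 hr, decreased signal indicating inhibition.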
# Numbers without * were called inactive; u = inconclusive; x = not tested or not shown. Unless noted, calls come from the whole dose curve; as a rule, active = well fitted curve in the direction sought with a large enough effect; inconclusive = small, poorly fitted or top-dose-only effect, or another doubt; inactive = no such curve, though single readings can be large; an effect the other way counts as inactive or inconclusive.
SMILES,HT1080NT lethal,Giardia killer,TGFb SMAD3 inh,HT1080 IDH1KD tx,HepG2 viability,IL1B secr inh
COc1cccc2[nH]c3c(N4CCc5ccccc5C4)ncnc3c12,-12%,-18,19%,-13%,0%,u
CS(=O)(=O)N(CC(=O)N1CCC(C(N)=O)CC1)Cc1ccc(Cl)c(Cl)c1,9%,22,1%,4%,-14%,-3
Cc1ccc(NC(=O)Cc2csc(-c3ccccc3)n2)cc1F,-24%,10,0%,u,-15%,-80*
COc1c(C)cc(Br)cc1C(=O)Nc1ccc(Cc2ccncc2)cc1,u,5,u,u,-17%,-79*
CC1CCN(c2ccccc2NC(=O)c2ccc([N+](=O)[O-])o2)CC1,1%,-24,17%,-16%,5%,32
CCOC(=O)N1CCC(N(CCN(C)C)C(=S)Nc2ccc(Oc3ccccc3)cc2)CC1,2%,32,1%,13%,-12%,-89*
CCN(CC)CCCCNc1ncc2cc(-c3cc(OC)cc(OC)c3)c(NC(=O)NC(C)(C)C)nc2n1,16µM*,12,u,9.2µM*,14µM*,0
CCCCCC(O)CCC(=O)NNC1=CC(=O)CC(C)(C)C1 (stereo not drawn),12%,-9,-8%,17%,-7%,14
COc1cc(-c2coc3c(C(=O)NCc4ccncc4)cccc23)ccc1O,-8%,x,0%,-12%,-22%,-67*
O=C(O)c1cccc2c1C(=O)c1ccc(-c3ccc(Cl)c(C(F)(F)F)c3)cc1S2(=O)=O,10%,-11,6%,11%,4%,-78*
Cc1nnc(SCc2ccc([N+](=O)[O-])cc2)o1,9%,-5,3%,-4%,-12%,-2
O=C1C=CC(=O)N1c1ccc2ccccc2c1,4%,9,-14%,6%,-14%,-18
Cc1ccc2nc(NC(=O)c3ccc(OCC4CCCO4)cc3)sc2c1 (stereo not drawn),-23%,21,-5%,7.3µM*,-19%,-110*
CC(C)c1ccc(NC(=O)COC(=O)C2=COCCO2)cc1,5%,-3,-14%,7%,9%,15
C=CCOc1c(CNC2CCCC2)cc(Cl)cc1OC,-13%,18,-11%,-30%,-9%,-72*
CCOC(=O)[C@@H]1[C@H]2COc3cc(OC)ccc3[C@H]2N2C(=O)N(c3ccc(C(F)(F)F)cc3)C(=O)[C@@]12C,0%,10,6%,1%,15%,9
CCN1C(=O)C(CC(=O)Nc2ccc(F)cc2)N(Cc2ccc3c(c2)OCO3)C1=S (stereo not drawn),u,5,-6%,-28%,-5%,-60*
Cc1ccc2nc3c(cc2c1)c(NC(=O)c1ccco1)nn3CC(C)C,12%,8,-12%,9%,-20%,-24
Cc1cc(N2CCOCC2)nc2ccc(NC(=S)NCCC(C)C)cc12,-7%,22,0%,u,-25%,-50*
CCOC(=O)c1ccc(N2C(=O)c3n[nH]c(-c4ccco4)c3C2c2ccc(OC)cc2OC)cc1 (stereo not drawn),x,x,16µM*,x,-46%,x
COc1ccc(/C=N/NC(=O)c2ccccc2[N+](=O)[O-])cc1CN1CCc2cc(OC)c(OC)cc2C1C (stereo not drawn),-7%,5,11%,0%,-1%,-13
COc1ccc(NC(=S)Nc2ccc(C)c(Cl)c2)cc1OC,-10%,-16,-17%,12%,7%,-11
CCOC(=O)c1c(C)[nH]c(C(=O)N/N=C/c2cc([N+](=O)[O-])ccc2O)c1C,-26%,-9,-21%,u,-13%,96
Cc1ccc2[nH]c(=O)c3cc(C(=O)NCCc4ccc(Cl)cc4)sc3c2c1,x,x,0%,x,-4%,x
CC(=O)c1ccc(OC2OCCOC2Oc2ccc(C(C)=O)cc2)cc1 (stereo not drawn),4%,-20,-14%,3%,-7%,55
SMILES,HT1080NT lethal,Giardia killer,TGFb SMAD3 inh,HT1080 IDH1KD tx,HepG2 viability,IL1B secr inh
COc1cc(C(=O)N2CC(=O)Nc3ccccc32)cc(OC)c1OC,u,x,-14%,u,4%,63
COC(=O)C1=CN(Cc2cccs2)C=C(C(=O)OC)C1c1cccc(Cl)c1,-8%,-1,u,-23%,10µM*,-29
C=CCc1cc(Cl)ccc1OCCCNCCO,u,-4,-15%,u,-30%,-11
CC(=O)/C=C1/C(=O)Nc2ccccc21,u,6,u,u,-109%,-15
O=C(O)C1CCCCC1C(=O)NCCc1ccc(F)cc1 (stereo not drawn),u,-25,-1%,8%,0%,1
O=C(Nc1ccc2c(c1)OCO2)c1cc(-c2ccc(O)cc2)on1,2.1µM*,12,1%,2.1µM*,-21%,-11
O=S(CC(O)COCc1ccc(Cl)cc1)c1ccccn1 (stereo not drawn),-4%,2,-9%,5%,-13%,-12
CCNC(=S)N(Cc1ccc2c(c1)OCO2)C1CC(=O)N(c2ccc(OC)cc2)C1=O (stereo not drawn),-8%,2,-2%,-12%,-33%,u
COc1ccccc1CNC(=O)Cn1cc(Br)ccc1=O,20%,5,5%,7%,5%,-7
Cc1cc(C2=NNC(=NCCc3ccccc3)SC2)c(C)n1CC1CCCO1 (stereo not drawn),u,2,u,-18%,-8%,-77*
CC(C)(C)OC(=O)NCCCC[C@H](NC(=O)c1[nH]cnc1C(=O)N[C@@H](Cc1ccccc1)C(=O)OC(C)(C)C)C(=O)OC(C)(C)C,-5%,u,u,-17%,-9%,-56*
CC(=O)c1ccc(NC(=S)NC(C)CCc2ccccc2)cc1 (stereo not drawn),-4%,-14,13µM*,3%,-42%,-19
O=C(/C=C/c1cccc(Cl)c1)Nn1c(-c2cccs2)nc2ccccc2c1=O,-4%,14,12%,0%,12%,-55*
O=C(N/N=C/c1ccc(O)cc1O)c1ccc(CN2C(=O)c3cccc4cccc2c34)cc1,u,7,u,u,-38%,119
CCOc1ccc(CCNC(=O)CCc2cn(Cc3ccc(C)cc3)c3ccccc23)cc1,x,x,u,x,-42%,x
CN(C)S(=O)(=O)c1cccc(NC(=O)CSc2cccc3cccnc23)c1,18µM*,9,u,u,16µM*,-105*
N#CCSc1nccc(/C=C/c2ccccc2)n1,-15%,-2,1%,-20%,-6%,-92*
CC(=O)OCCCNc1cc(SCc2ccco2)c2nonc2c1[N+](=O)[O-],-3%,23,u,-20%,-44%,-103*
O=C(NC1CCN(Cc2ccccc2)CC1)c1cc(S(=O)(=O)Nc2ccc(F)cc2)ccc1Cl,0%,4,-27%,9%,-17%,-69*
COCCNc1nc(-c2cc3ccccc3o2)cs1,-2%,-17,-1%,-1%,-20%,-53*
